We go through 106 compounds from PubChem BioAssay AID488969 (Vanderbilt High Throughput Screening Facility, 2010).

SMILES strings stand for the structures. In all, about 110,000 compounds were measured (“z-score”: median about -0.1, highest 2% from about 2 on). For the sample, the highest values were picked, then their nearest neighbours and some compounds at random. Calls of active or inactive are those of the source.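 How the source made its calls: active means z-score in the third read window above 3 or below -3; inactive means the rest.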

In this assay the target is Metabotropic glutamate receptor 8 (Rattus norvegicus) (UniProt P70579). The assay is described as follows: rat mGluR8 modulators via GIRK flux, primary screen, cell-based, thallium flux, HTS (AID 488969). As to conditions: HEK293 rat mGluR8, GIRK (G protein-gated inwardly rectifying potassium channel) thallium flux, FluoZin2; at 10 µM; stronger effect = higher value; submaximal glutamate (EC20) added with thallium.
Sequence of Metabotropic glutamate receptor 8 (Rattus norvegicus) (P70579 whole entry, looked up): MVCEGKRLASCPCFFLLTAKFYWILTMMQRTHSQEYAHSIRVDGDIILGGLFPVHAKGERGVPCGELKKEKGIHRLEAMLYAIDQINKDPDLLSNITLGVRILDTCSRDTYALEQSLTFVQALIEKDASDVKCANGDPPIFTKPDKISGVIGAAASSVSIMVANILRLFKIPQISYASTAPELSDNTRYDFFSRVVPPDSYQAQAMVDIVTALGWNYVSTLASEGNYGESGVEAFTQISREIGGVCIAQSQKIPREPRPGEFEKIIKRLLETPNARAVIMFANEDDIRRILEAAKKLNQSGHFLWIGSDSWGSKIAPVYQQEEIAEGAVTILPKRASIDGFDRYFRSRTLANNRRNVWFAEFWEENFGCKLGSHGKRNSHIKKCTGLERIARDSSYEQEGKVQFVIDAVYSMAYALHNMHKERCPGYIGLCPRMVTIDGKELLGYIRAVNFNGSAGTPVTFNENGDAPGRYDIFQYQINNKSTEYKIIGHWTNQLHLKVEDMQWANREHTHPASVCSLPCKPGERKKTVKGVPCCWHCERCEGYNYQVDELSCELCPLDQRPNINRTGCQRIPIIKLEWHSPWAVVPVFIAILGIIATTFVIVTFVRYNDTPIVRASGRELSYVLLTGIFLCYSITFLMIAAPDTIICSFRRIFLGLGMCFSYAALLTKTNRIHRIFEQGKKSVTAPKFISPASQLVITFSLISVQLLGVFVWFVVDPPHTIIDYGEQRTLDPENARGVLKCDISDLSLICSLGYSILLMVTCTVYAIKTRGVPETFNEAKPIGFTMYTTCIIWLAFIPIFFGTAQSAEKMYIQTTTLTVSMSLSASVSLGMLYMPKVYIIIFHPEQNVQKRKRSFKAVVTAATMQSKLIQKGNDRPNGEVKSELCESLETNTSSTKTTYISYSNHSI
As to `CCC(C)c1ccc(NC(=S)Nc2ccc(OC)cc2C)cc1` (stereo unspecified), the z-score was 0.0172.
For the compound `Cc1c(CN(C)CCc2ccccc2)c(=O)n(-c2ccccc2)n1C`, the z-score is -0.04.
The same measure for `O=C(Cc1csc(Nc2nc(=S)[nH]c3ccccc23)n1)NCc1ccccc1Cl`: 3.83 (active); for `CCCNC(=O)c1cccc(COCC(F)(F)C(F)F)c1`: -0.0567.
On to `O=C(NCC(=O)N(Cc1ccco1)C(C(=O)NC1CCCC1)c1cccnc1)c1ccco1` (stereo unspecified), for which the z-score came to 2.19.
Consider `CCCNc1nc(N2CCOCC2)nc(N2CCOCC2)n1`, for which the z-score is -0.0765.
Compound `CC(=O)c1ccc(NC(=O)CCn2c(=O)oc3ccccc32)cc1` returned a z-score of -0.318.
The same measure for `O=C(c1ccc(-n2cnnn2)cc1)N1CCCCC1`: 0.294; for `CCOC(=O)c1c(-c2ccccc2)csc1NC(=S)NC`: 7.44 (active).
As to `CC(=O)c1cccc(NC(=S)NC(=O)c2ccc(Cl)cc2)c1`, the z-score is -0.258.
As to `CCc1nnc(NC(=O)CN2CCN(c3cccc(OC)c3)CC2)s1`, the z-score stood at 0.136.
Consider `CCCCNC(=O)C(=O)N/N=C/c1cccc(Br)c1`, for which the z-score was 0.475.
For `CC(C)CNC(=S)NC(=O)c1ccc(F)cc1`, the z-score was 7.84 (active).
`O=C(CSc1nc(-c2ccc(F)cc2)cs1)N1CCc2ccccc21` gave a z-score of -0.119.
As for `O=c1c2c3c(sc2nc2n1CCCC2)CCCCC3`, the z-score is -0.277.
Next, `O=C(CN1CCCCCCC1)N/N=C/c1ccc(F)c(F)c1`: -0.563; `COc1ccc(CCN2C(=O)C(Oc3ccccc3C)C2c2ccc3c(c2)OCO3)cc1` (stereo unspecified): -0.223.
In the case of `c1nnnn1C12CC3CC(CC(C3)C1)C2`, the z-score is 0.487.
Regarding `CCCCCCCC1CC(CSc2ncn[nH]2)OC1=O` (stereo unspecified), the z-score is 5.73 (active).
`CCOC(=O)c1c(-c2ccccc2)csc1NC(=S)N(CC)CC` returned a z-score of 0.121.
`CCCCCCn1c(C)nc2c(c1=O)c1nc3ccccc3nc1n2/N=C/c1ccco1`: the z-score is 0.218.
Next, `O=C(CSc1nnnn1-c1cccc2c1CCCC2)NC1CCCC1`: 5.15 (active); `COc1ccc(C(=O)CC(=O)C(=O)NCCc2cccc(C)c2)cc1`: 3.99 (active).
For `S=c1[nH]nc(-c2ccc3ccccc3n2)n1Cc1ccccc1`, the z-score amounted to 0.834.
The compound `O=C(c1ccco1)N1CCN(S(=O)(=O)c2ccc3[nH]c(=O)oc3c2)CC1` had a z-score of 0.249.
The compound `CCOc1ccc(NC(=O)CNC(=O)c2ccc(OC)c(OC)c2)cc1` showed a z-score of -0.166.
Compound `COC(=O)c1ccc(CSc2n[nH]c(C)n2)o1` showed a z-score of -0.0591.
Turning to `O=C(COC(=O)c1cccnc1)Nc1ccccc1`, the z-score is 0.274.
Turning to `CCC(C(=O)NC1CCCC1)N(C(=O)Cn1nnc(-c2ccc(C)cc2)n1)C1CCCC1` (stereo unspecified), the z-score is -0.114.
Next, `Cc1ccc(CC(=O)N2CCN(c3cccc(C(F)(F)F)c3)CC2)cc1`: 6.97 (active); `Cc1ccc(C(=O)NC(=S)Nc2ccccc2C(F)(F)F)cc1`: 6.32 (active); `COC(=O)c1ccccc1NC(=S)NC(NC(=O)COc1ccccc1)C(Cl)(Cl)Cl` (stereo unspecified): -0.203.
The compound `CN(C)S(=O)(=O)c1cccc(C(=O)NC2CCCc3ccccc32)c1` (stereo unspecified) registered a z-score of -0.104.
The same measure for `COc1ccccc1C(=O)Nc1ccc2c(c1)OCO2`: 0.246; for `COc1ccc(OC)c(-c2c[n+](=O)c3c(n2[O-])CCCC3)c1`: 0.0184; for `COc1ccc(NC(=O)COC(=O)C2CCCCC2)c([N+](=O)[O-])c1`: 0.159.
Consider `Cc1cc(=O)n(C)c(=O)n1CC(=O)N1CCCCCC1`, for which the z-score was 0.975.
Compound `COc1cccc(N=Cc2c(O)n(-c3cccc(C)n3)c(=O)c3ccccc23)c1` yielded a z-score of -0.226.
With `O=C(Nc1ccc(Br)cc1F)C1CCCO1` (stereo unspecified), the z-score turned out to be -0.0425.
The compound `COc1cccc(-c2cc(C(=O)Nc3cnn(Cc4ccccc4C)c3)no2)c1` displayed a z-score of 0.0739.
In the case of `Cc1onc(-c2ccccc2)c1C(=O)Nc1sc2c(c1C#N)CCC(C)C2` (stereo unspecified), the z-score is 0.289.
Consider `CC1CC(=S)Nc2ccccc2S1` (stereo unspecified), for which the z-score was 1.11.
Consider `CCOc1ccc2ccccc2c1/C=N/NC(=O)CNC(=O)Cc1ccccc1`, for which the z-score stood at -0.191.
The compound `COC(=O)c1sccc1NC(=O)c1c(C)cc(=O)oc1C` yielded a z-score of -0.28.
On to `CCCCN1C2=C(C(=O)CCC2)C(c2ccc(Cl)c(Cl)c2)C2=C1c1ccccc1C2=O` (stereo unspecified), for which the z-score came to -0.878.
`Cn1c(-c2ccccc2)cccc1=O` returned a z-score of 0.333.
Turning to `Cc1nc(SC2CCOC2=O)c2c(C)c(C)sc2n1` (stereo unspecified), the z-score is 4.12 (active).
Compound `O=C(Nc1cc(C(=O)N2CCCC2)ccc1N1CCCC1)c1ccccc1` yielded a z-score of -1.7.
Consider `CCCCCCc1cc2cc(C(N)=O)c(=N)oc2cc1O`, for which the z-score was -1.44.
The same measure for `O=S(=O)(Cc1ccccc1Cl)Nc1ccccn1`: 1.91; for `N#Cc1cccc(NC(=O)c2ccccc2C(=O)O)c1`: -0.112; for `CCCC(=O)n1nc(-c2ccccc2)nc1N`: 9.34 (active).
The same measure for `CN(C)Cc1nc2c(c(=O)[nH]1)C(C)(C)Cc1ccccc1-2`: 0.00689.
On to `COc1ccc(CCNC(=O)c2c(-c3ccccc3Cl)noc2C)cc1`, for which the z-score was 0.099.
As for `O=C(Nc1ccncc1)c1ccc2c(c1)C(=O)N(C1CCCCC1)C2=O`, the z-score is 6.89 (active).
In turn, `O=C(Oc1ccccc1)c1cc2ccccc2o1` had a z-score of 2.68.
`O=C1CC(c2cccc(Br)c2)c2cc3c(cc2N1)CCC3` (stereo unspecified) gave a z-score of -0.00205.
`Cc1cc(N2CCOCC2)nc2ccc(NC(=O)CCC(=O)N3CCC(C)CC3)cc12` gave a z-score of 0.27.
For the compound `COc1ccc(/C=N/n2c(=O)[nH]c3c([nH]c4ccc(C)cc43)c2=O)cc1CN1CCOCC1`, the z-score is -0.0345.
Compound `Cc1cc(NCCCN(C)C)n2nc(-c3cccs3)cc2n1` had a z-score of -0.0105.
As to `CC(C)COC(=O)CCNc1n[nH]c(=O)[nH]c1=O`, the z-score is 0.184.
Compound `N=c1n(CCN2CCCCC2)c2ccccc2n1CC(O)COc1ccccc1` (stereo unspecified) registered a z-score of 1.11.
With `COc1ccc(OC)c(NC(=O)c2ccccc2NS(=O)(=O)c2cccc3cccnc23)c1`, the z-score was determined as 0.685.
Turning to `O=C(Nc1ccccc1F)c1ccc(-n2cncn2)nc1`, the z-score was -0.0684.
As to `O=C(COC(=O)c1ccc([N+](=O)[O-])s1)Nc1ccccc1`, the z-score was -0.0827.
The compound `O=C(Nc1ccc2c(c1)OCO2)C1CCN(C(=O)CSc2ncnc3ccccc23)CC1` displayed a z-score of -0.185.
`C=C(C)C1CC=C(C)/C(=N/NC(=O)CNc2ccc(OCC)cc2)C1` (stereo unspecified): the z-score worked out at 1.99.
Next, `CCOc1ccc(NC(=S)Nc2ccc(C)c([N+](=O)[O-])c2)cc1`: 0.652; `CN(C)c1ncnc2c1ncn2C1OC(CO)C(O)C1O` (stereo unspecified): -0.162; `O=C1/C(=C\c2ccccn2)SC(=S)N1Nc1ncc(C(F)(F)F)cc1Cl`: 3.17 (active).
Compound `O=C(O)C1CC(=O)n2c(nc3ccccc32)S1` (stereo unspecified) displayed a z-score of 0.555.
In the case of `CN1CCN(CC(=O)Nc2ccc(Oc3ccccc3)cc2)CC1`, the z-score was 1.4.
Next, `O=C(Nc1ccc(NC(=S)NC(=O)c2cccs2)cc1)c1ccccc1`: -0.193.
Compound `CCOC(=O)Nc1nc(C)c(C(=O)N(C)C)s1` displayed a z-score of -0.0609.
Compound `O=S1(=O)CC(NCc2ccccc2)C(Nc2ccccc2)C1` (stereo unspecified) returned a z-score of 2.43.
Turning to `CC1=CC(c2ccccc2)NC(=S)N1` (stereo unspecified), the z-score was -0.113.
Take `Cc1ccc(C(=O)OCC(=O)Nc2sccc2C(N)=O)cc1NC(=O)c1ccco1`: the z-score worked out at -0.747.
Next, `Cc1oc(-c2ccccc2)nc1CS(=O)CC(=O)O` (stereo unspecified): 2.52.
As for `CCCC(=O)Nc1cc(-c2nnc(OC)c3ccccc23)ccc1N1CCOCC1`, the z-score was -0.445.
In the case of `CN(C)S(=O)(=O)c1cccc(NC(=S)NN=C(Cc2ccccc2)Cc2ccccc2)c1`, the z-score came to 0.673.
The compound `COc1cc(CN2CCCC(C)C2)cc([N+](=O)[O-])c1O` (stereo unspecified) gave a z-score of -0.494.
`CCOC(=O)C(=O)Nc1ccc2c(c1)OCO2` came in with a z-score of 0.0617.
With `Cc1nc(NCCc2ccc(S(N)(=O)=O)cc2)c2c(C)c(C)sc2n1`, the z-score is 6.05 (active).
Compound `O=C(Cc1ccccc1)NC(NC(=S)Nc1cc(Cl)ccc1Cl)C(Cl)(Cl)Cl` (stereo unspecified) displayed a z-score of -0.195.
In turn, `CCOc1ccc(CCNC(=O)C2CCN(c3nnc(-n4cccc4)s3)CC2)cc1OCC` gave a z-score of -1.57.
For the compound `COC(=O)c1c(NC(=O)CSc2nnnn2-c2ccccc2)sc2c1CCC(C)C2` (stereo unspecified), the z-score amounted to -0.121.
In turn, `COC1CCCCC1Nc1cc(C)cc(C)c1` (stereo unspecified) returned a z-score of -0.0687.
Next, `CCOC(=O)c1c(C)[nH]c(C(=O)COC(=O)CNC(=O)c2ccc(Cl)cc2Cl)c1C`: -0.202; `COc1ccc2sc3ccccc3c(=O)c2c1`: -0.213; `O=C(Nn1cnnc1)c1ccccc1CCc1ccccc1`: 0.0675.
The same measure for `O=C(NNS(=O)(=O)c1ccccc1F)c1cccc(S(=O)(=O)N2CCOCC2)c1`: 10.4 (active).
`Cc1ccc2oc(C(=O)Nc3nnc(C)s3)c(C)c2c1` had a z-score of -0.9.
On to `O=C(NC(=S)Nc1ccc(Oc2ccc(Cl)cc2)cc1)c1ccccc1`, for which the z-score was 3.94 (active).
Consider `COC(=O)c1c(C)[nH]c(C(=O)CSc2ncnc3sc(-c4ccccc4)cc23)c1C`, for which the z-score was 1.11.
`O=C(c1ccc(Cl)c([N+](=O)[O-])c1)N1CCN(c2ccccn2)CC1` registered a z-score of -0.0404.
In turn, `O=C(Oc1cccc2cccnc12)c1cccs1` had a z-score of -0.532.
Next, `O=C(NC(=S)Nc1ccc2c(c1)OCCO2)c1ccccc1`: 2.12; `O=C(Nc1ccc(N2CCN(C(=O)c3ccco3)CC2)c(Cl)c1)c1c(F)c(F)c(F)c(F)c1F`: -0.334; `CCC(=O)NC(=S)Nc1ccc(NC(=O)COc2ccccc2)cc1`: 0.0565.
The compound `CN1CCN(Cc2nc3c(c(=O)[nH]c(=O)n3C)n2CCc2ccccc2)CC1` displayed a z-score of -0.00916.
With `COc1ccccc1Nc1nc2nonc2nc1N1CCC(C)CC1`, the z-score is -0.00241.
In turn, `CCCCN(CCCC)CCn1cnc2c([nH]c3ccc(OC)cc32)c1=O` yielded a z-score of 0.258.
`O=C(COc1cccc(Br)c1)NN=C1c2ccccc2-c2ccccc21` had a z-score of 0.184.
Compound `Cc1ccc(C(=O)COc2ccccc2-c2ccccc2)cc1` displayed a z-score of -0.229.
For `Cc1cc(-c2n[nH]c(=S)n2/N=C/c2cccc([N+](=O)[O-])c2)n[nH]1`, the z-score is -0.221.
On to `COCCn1c(SCc2nc3sc(C(=O)OC)c(C)c3c(=O)[nH]2)nc2ccccc21`, for which the z-score worked out at 0.877.
